We go through two compounds from PubChem BioAssay.

Each structure is given as a SMILES string. Inconclusive results are not listed. Activity calls are given as the source filed them. Unless noted, how the calls were made is not given here.

Assay [1] in a line: antimalarial activity against Dd2 strain (AID 2302;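 active means growth inhibition above 50% at the single 2 µM test dose, taken to imply half-maximal potency below 2 µM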;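 further: 0% = DMSO untreated growth and 100% = chloroquine plus artemisinin killed control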). The note with it: P. falciparum Dd2 in RBCs, LDH growth readout, 72 h; at 2 µM; stronger effect = higher value.
The nature of assay [2]: human hepatoma cell viability loss – ATP luminescence, cytotoxicity control for P. falciparum antimalarial project, primary screen (AID 2303;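 active means inhibition above 50%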;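 further: 0% = DMSO wells and 100% = digitonin-killed cells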). The following applies: HepG2 viability, 24-48 h, at 10 µM, stronger effect = higher value.
Assay [3] addresses L-lactate dehydrogenase (Plasmodium falciparum (isolate CDC / Honduras)) (UniProt Q27743). Description: PfLDH activity inhibition – cell lysate, 3D7 strain, counter-screen for P. falciparum growth inhibition project (AID 2304).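 Further: 0% = vehicle and 100% = reference inhibitor.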 The following applies: P. falciparum 3D7 crude extract, LDH APAD/NBT absorbance; at 2 µM; stronger effect = higher value. For orientation: A counterscreen serves to expose hits that act by an unwanted route or on another target.

Assay [4] is described as follows: inhibition of 3D7 malaria parasite growth – strain 3D7 (AID 2306).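 Further: 0% = DMSO wells and 100% = chloroquine plus artemisinin control wells.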 The following applies: P. falciparum 3D7 erythrocytic growth, LDH absorbance, 72 h; at 2 µM; stronger effect = higher value.
The nature of assay [5]: glutamate excitotoxicity neuroprotectants – cell-based, TUNEL DNA degradation staining, MNGlu (AID 1594). The following applies: motor neurons, glutamate-induced death, at 1 µM, stronger effect = higher value.

Chain of L-lactate dehydrogenase (Plasmodium falciparum (isolate CDC / Honduras)) (Q27743 whole entry, looked up): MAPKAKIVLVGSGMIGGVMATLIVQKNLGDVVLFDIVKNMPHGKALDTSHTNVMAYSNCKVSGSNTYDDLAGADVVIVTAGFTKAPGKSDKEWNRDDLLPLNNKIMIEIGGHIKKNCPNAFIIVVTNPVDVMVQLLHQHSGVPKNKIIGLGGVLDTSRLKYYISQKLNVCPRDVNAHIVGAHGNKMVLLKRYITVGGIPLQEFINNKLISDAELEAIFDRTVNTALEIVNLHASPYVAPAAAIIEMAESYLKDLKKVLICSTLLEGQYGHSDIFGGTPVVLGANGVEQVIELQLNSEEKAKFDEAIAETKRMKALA

As a reminder, the inhibition is the drop in the measured response relative to a control, in per cent. Turning to `C[C@@H]1C[C@@H]([C@H](O)CC2CC(=O)NC(=O)C2)C(=O)[C@@H](C)C1`, the growth inhibition in assay [1] is 87% (active); in assay [4], 96% (active). Moreover, the inhibition in assay [2] is 46% (inactive); in assay [3], -5% (inactive).

For the compound `CC(CCc1ccccc1)NC(C)C(O)c1ccc(O)cc1` (stereo not given), the protection in assay [5] is 40% (active).
